Test results published in PubChem BioAssay AID1159580 (chemical genetic matrix, 2015).
The whole screen tested about 5,500 compounds, of which about 2,000 (36%) were called active. Inconclusive results (about 18%) are left out. Some of the results follow. Unmarked numbers belong to inactive results. Cut-off read from the data, not from the text of the source: active = normalized growth mostly below about 0.91 (no sharp cut-off); inconclusive = no clear call, values can overlap the other calls; inactive = mostly above about 0.92.

Assay: chemical genetic growth profiling, strain panel (AID 1159580);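 note: tested at 20 µM; growth read once vehicle control cultures reached saturation at 30 °C; 1 = growth at the plate median or of vehicle wells; lower values mean less growth of the strain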
Details: S. cerevisiae deletion strains, growth OD

SMILES: COc1ccc2c(c1)OCc1c-2oc2cc(OC)ccc12
- normalized growth (locus YJR075W, strain HOC1, stronger effect = lower value): 0.898
- normalized growth (locus YKL009W, strain mrt4, stronger effect = lower value): 1.02
- normalized growth (locus YKL068W, stronger effect = lower value): 1.01
- normalized growth (locus YKL085W, strain MDH1 (second series), stronger effect = lower value): 0.984
- normalized growth (locus YKL085W, strain MDH1, stronger effect = lower value): 0.984
- normalized growth (locus YKL160W, strain elf1, stronger effect = lower value): 0.748 (active)
- normalized growth (locus YKL190W, strain CNB1, stronger effect = lower value): 1
- normalized growth (locus YKR001C, strain vps1, stronger effect = lower value): 0.777 (active)
- normalized growth (locus YKR026C, strain gcn3, stronger effect = lower value): 0.988
- normalized growth (locus YKR091W, strain srl3, stronger effect = lower value): 0.987
- normalized growth (locus YLL001W, strain dnm1, stronger effect = lower value): 0.871 (active)
- normalized growth (locus YLL041C, strain sdh2, stronger effect = lower value): 0.972
- normalized growth (locus YLR027C, strain aat2, stronger effect = lower value): 0.8 (active)
- normalized growth (locus YLR039C, strain RIC1, stronger effect = lower value): 0.446 (active)
- normalized growth (locus YLR058C, strain SHM2, stronger effect = lower value): 0.936
- normalized growth (locus YLR102C, strain apc9, stronger effect = lower value): 1.01
- normalized growth (locus YLR113W, strain HOG1, stronger effect = lower value): 0.928
- normalized growth (locus YLR221C, strain rsa3, stronger effect = lower value): 0.762 (active)
- normalized growth (locus YLR258W, strain gsy2, stronger effect = lower value): 0.895 (active)
- normalized growth (locus YLR262C, strain YPT6 (second series), stronger effect = lower value): 0.387 (active)
- normalized growth (locus YLR262C, strain YPT6, stronger effect = lower value): 0.505 (active)
- normalized growth (locus YLR268W, strain sec22, stronger effect = lower value): 0.966
- normalized growth (locus YLR320W, strain mms22, stronger effect = lower value): 0.625 (active)
- normalized growth (locus YLR330W, strain CHS5, stronger effect = lower value): 0.929
- normalized growth (locus YLR342W, strain FKS1 (second series), stronger effect = lower value): 0.796
- normalized growth (locus YLR342W, strain FKS1, stronger effect = lower value): 0.73 (active)
- normalized growth (locus YLR357W, strain rsc2, stronger effect = lower value): 0.909
- normalized growth (locus YLR370C, strain arc18, stronger effect = lower value): 0.94
- normalized growth (locus YLR371W, strain rom2, stronger effect = lower value): 1.01
- normalized growth (locus YLR384C, strain iki3, stronger effect = lower value): 1.01
- normalized growth (locus YLR418C, strain cdc73, stronger effect = lower value): 0.901
- normalized growth (locus YML016C, strain PPZ1, stronger effect = lower value): 0.978
- normalized growth (locus YML032C, strain rad52, stronger effect = lower value): 0.959
- normalized growth (locus YML120C, strain ndi1, stronger effect = lower value): 0.842 (active)
- normalized growth (locus YML124C, strain tub3, stronger effect = lower value): 1.01
- normalized growth (locus YMR058W, strain fet3, stronger effect = lower value): 0.699 (active)
- normalized growth (locus YMR078C, strain ctf18, stronger effect = lower value): 1.01
- normalized growth (locus YMR125W, strain sto1, stronger effect = lower value): 0.877 (active)
- normalized growth (locus YMR129W, stronger effect = lower value): 0.985
- normalized growth (locus YMR205C, strain PFK2, stronger effect = lower value): 0.694 (active)
- normalized growth (locus YMR223W, strain ubp8, stronger effect = lower value): 1.01
- normalized growth (locus YMR231W, strain pep5, stronger effect = lower value): 0.912 (active)
- normalized growth (locus YMR263W, strain SAP30, stronger effect = lower value): 0.954
- normalized growth (locus YMR307W, strain GAS1, stronger effect = lower value): 1
- normalized growth (locus YNL067W, strain RPL9B, stronger effect = lower value): 0.92
- normalized growth (locus YNL071W, strain lat1, stronger effect = lower value): 0.502 (active)
- normalized growth (locus YNL153C, strain GIM3, stronger effect = lower value): 0.968
- normalized growth (locus YNL183C, strain NPR1, stronger effect = lower value): 0.888
- normalized growth (locus YNL209W, strain ssb2, stronger effect = lower value): 0.965
- normalized growth (locus YNL233W, strain BNI4, stronger effect = lower value): 0.9
- normalized growth (locus YNL248C, strain rpa49, stronger effect = lower value): 0.894
- normalized growth (locus YNL250W, strain rad50, stronger effect = lower value): 1.03
- normalized growth (locus YNL271C, strain bni1, stronger effect = lower value): 1.01
- normalized growth (locus YNL298W, strain CLA4, stronger effect = lower value): 1.03
- normalized growth (locus YNL307C, strain MCK1, stronger effect = lower value): 0.858 (active)
- normalized growth (locus YNL322C, strain KRE1 (second series), stronger effect = lower value): 0.955
- normalized growth (locus YNL322C, strain KRE1, stronger effect = lower value): 0.874 (active)
- normalized growth (locus YNR049C, strain mso1, stronger effect = lower value): 1
- normalized growth (locus YNR052C, strain pop2, stronger effect = lower value): 1.02
- normalized growth (locus YOL012C, strain htz1): 0.977
- normalized growth (locus YOL147C, strain pex11, stronger effect = lower value): 1.01
- normalized growth (locus YOR001W, strain rrp6, stronger effect = lower value): 0.896
- normalized growth (locus YOR061W, strain CKA2, stronger effect = lower value): 1
- normalized growth (locus YOR069W, strain VPS5, stronger effect = lower value): 0.956
- normalized growth (locus YOR070C, strain gyp1, stronger effect = lower value): 0.836 (active)
- normalized growth (locus YOR080W, strain dia2, stronger effect = lower value): 1
- normalized growth (locus YOR083W, strain WHI5, stronger effect = lower value): 0.812 (active)
- normalized growth (locus YOR106W, strain vam3, stronger effect = lower value): 0.822 (active)
- normalized growth (locus YOR136W, strain idh2, stronger effect = lower value): 1
- normalized growth (locus YOR144C, strain elg1, stronger effect = lower value): 0.991
- normalized growth (locus YOR184W, strain ser1, stronger effect = lower value): 0.821 (active)
- normalized growth (locus YOR231W, strain MKK1, stronger effect = lower value): 0.938
- normalized growth (locus YOR265W, strain rbl2, stronger effect = lower value): 0.928 (active)
- normalized growth (locus YOR270C, strain vph1, stronger effect = lower value): 0.476 (active)
- normalized growth (locus YOR290C, strain snf2, stronger effect = lower value): 0.834 (active)
- normalized growth (locus YOR316C, strain cot1, stronger effect = lower value): 1.02
- normalized growth (locus YPL051W, strain arl3, stronger effect = lower value): 0.677 (active)
- normalized growth (locus YPL078C, strain atp4, stronger effect = lower value): 0.764 (active)
- normalized growth (locus YPL106C, strain sse1, stronger effect = lower value): 0.969
- normalized growth (locus YPL240C, strain hsp82, stronger effect = lower value): 0.915 (active)
- normalized growth (locus YPL256C, strain CLN2, stronger effect = lower value): 0.95
- normalized growth (locus YPR119W, strain clb2, stronger effect = lower value): 0.998
- normalized growth (locus YPR141C, strain kar3, stronger effect = lower value): 1.03
- normalized growth (locus YPR163C, strain tif3, stronger effect = lower value): 1
- normalized growth (locus YPR167C, strain met16, stronger effect = lower value): 0.992
- normalized growth (strain wtn01, stronger effect = lower value): 0.983
